For assay [1], the system named is PRMT1 (protein arginine N-methyltransferase 1). The experiment in a line: PRMT1 binders on small-molecule microarrays, primary screen, biochemical, small-molecule microarray, 635 nm fluorescence (AID 1088).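 Note: binding of Prmt1 protein to compounds spotted on small-molecule microarray slides.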 Conditions: small-molecule microarray binding, higher = more signal.
Assay [2] can be described thus: yeast growth modulation, basal conditions, primary screen, YJM789 clinical isolate, OD600, 24 h (AID 1089).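 Note: growth of clinical yeast isolate S. cerevisiae YJM 789 seeded 1000 cells per well; test concentration not given here.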 Conditions: S. cerevisiae YJM789 growth, higher = more signal, called active from +8 up or from −8 down.
A short description of assay [3]: fission yeast growth modulation, primary screen, strain 972, OD600, 24 h, no modulator (AID 1090).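 Note: basal condition with compound alone and no growth modifier present; test concentration not given here.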 Conditions: S. pombe 972 growth, higher = more signal, called active from +8 up or from −8 down.
Assay [4] is described as follows: S. cerevisiae growth modulation with rapamycin, primary screen, strain BY4716, OD600, 96 h (AID 1091). Note: test concentration not given here. Conditions: higher = more signal, called active from +8 up or from −8 down.
Assay [5] addresses Torsin-1A-interacting protein 2 (Homo sapiens) (UniProt Q8NFQ8). Kind of assay: LULL1 binders on small-molecule microarray, primary screen, cell lysate, human LULL1 lysate, 635/667 nm fluorescence (AID 1092).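 Note: probe is lysate of COS7 cells overexpressing human LULL1; score merges per-feature 667 nm fluorescence with signal-to-noise.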 Conditions: hLULL1 lysate binding, 635 nm fluorescence, higher = more signal.
Assay [6] in a line: E. coli growth modulation, two-sided OD650, primary screen, E. coli filamentation project, strain DRC41, 24 h (AID 1093).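 Note: MC1000 strain lacking acrAB efflux and sulA so SOS filamentation is blocked; test concentration not given here.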 To be noted: OD650, 24 h, higher = more signal, called active from +8 up or from −8 down.
A short description of assay [7]: small-molecule microarray binders of probe aLefty2, primary screen, biochemical, biotinylated probe, 635/667 nm fluorescence (AID 1094).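 Note: score merges spot fluorescence near 667 nm with spot signal-to-noise ratio.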 To be noted: higher = more signal.
Assay [8] concerns Noggin (protein binding on small-molecule microarray). The experiment in a line: Noggin binders on small-molecule microarray, primary screen, biochemical, 635/667 nm fluorescence (AID 1095).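 Note: score merges 667 nm feature fluorescence with signal to noise over triplicate slides.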 Conditions: 635 nm fluorescence, higher = more signal.
For assay [9], the target named is Neurogenic locus notch homolog protein 3 (Homo sapiens) (UniProt Q9UM47). The experiment in a line: NOTCH3 binders on small-molecule microarray, primary screen, biochemical, 635/667 nm fluorescence (AID 1096). To be noted: NOTCH3 binding, 635 nm fluorescence, higher = more signal.
Sequence of Neurogenic locus notch homolog protein 3 (Homo sapiens) (Q9UM47 whole entry, looked up): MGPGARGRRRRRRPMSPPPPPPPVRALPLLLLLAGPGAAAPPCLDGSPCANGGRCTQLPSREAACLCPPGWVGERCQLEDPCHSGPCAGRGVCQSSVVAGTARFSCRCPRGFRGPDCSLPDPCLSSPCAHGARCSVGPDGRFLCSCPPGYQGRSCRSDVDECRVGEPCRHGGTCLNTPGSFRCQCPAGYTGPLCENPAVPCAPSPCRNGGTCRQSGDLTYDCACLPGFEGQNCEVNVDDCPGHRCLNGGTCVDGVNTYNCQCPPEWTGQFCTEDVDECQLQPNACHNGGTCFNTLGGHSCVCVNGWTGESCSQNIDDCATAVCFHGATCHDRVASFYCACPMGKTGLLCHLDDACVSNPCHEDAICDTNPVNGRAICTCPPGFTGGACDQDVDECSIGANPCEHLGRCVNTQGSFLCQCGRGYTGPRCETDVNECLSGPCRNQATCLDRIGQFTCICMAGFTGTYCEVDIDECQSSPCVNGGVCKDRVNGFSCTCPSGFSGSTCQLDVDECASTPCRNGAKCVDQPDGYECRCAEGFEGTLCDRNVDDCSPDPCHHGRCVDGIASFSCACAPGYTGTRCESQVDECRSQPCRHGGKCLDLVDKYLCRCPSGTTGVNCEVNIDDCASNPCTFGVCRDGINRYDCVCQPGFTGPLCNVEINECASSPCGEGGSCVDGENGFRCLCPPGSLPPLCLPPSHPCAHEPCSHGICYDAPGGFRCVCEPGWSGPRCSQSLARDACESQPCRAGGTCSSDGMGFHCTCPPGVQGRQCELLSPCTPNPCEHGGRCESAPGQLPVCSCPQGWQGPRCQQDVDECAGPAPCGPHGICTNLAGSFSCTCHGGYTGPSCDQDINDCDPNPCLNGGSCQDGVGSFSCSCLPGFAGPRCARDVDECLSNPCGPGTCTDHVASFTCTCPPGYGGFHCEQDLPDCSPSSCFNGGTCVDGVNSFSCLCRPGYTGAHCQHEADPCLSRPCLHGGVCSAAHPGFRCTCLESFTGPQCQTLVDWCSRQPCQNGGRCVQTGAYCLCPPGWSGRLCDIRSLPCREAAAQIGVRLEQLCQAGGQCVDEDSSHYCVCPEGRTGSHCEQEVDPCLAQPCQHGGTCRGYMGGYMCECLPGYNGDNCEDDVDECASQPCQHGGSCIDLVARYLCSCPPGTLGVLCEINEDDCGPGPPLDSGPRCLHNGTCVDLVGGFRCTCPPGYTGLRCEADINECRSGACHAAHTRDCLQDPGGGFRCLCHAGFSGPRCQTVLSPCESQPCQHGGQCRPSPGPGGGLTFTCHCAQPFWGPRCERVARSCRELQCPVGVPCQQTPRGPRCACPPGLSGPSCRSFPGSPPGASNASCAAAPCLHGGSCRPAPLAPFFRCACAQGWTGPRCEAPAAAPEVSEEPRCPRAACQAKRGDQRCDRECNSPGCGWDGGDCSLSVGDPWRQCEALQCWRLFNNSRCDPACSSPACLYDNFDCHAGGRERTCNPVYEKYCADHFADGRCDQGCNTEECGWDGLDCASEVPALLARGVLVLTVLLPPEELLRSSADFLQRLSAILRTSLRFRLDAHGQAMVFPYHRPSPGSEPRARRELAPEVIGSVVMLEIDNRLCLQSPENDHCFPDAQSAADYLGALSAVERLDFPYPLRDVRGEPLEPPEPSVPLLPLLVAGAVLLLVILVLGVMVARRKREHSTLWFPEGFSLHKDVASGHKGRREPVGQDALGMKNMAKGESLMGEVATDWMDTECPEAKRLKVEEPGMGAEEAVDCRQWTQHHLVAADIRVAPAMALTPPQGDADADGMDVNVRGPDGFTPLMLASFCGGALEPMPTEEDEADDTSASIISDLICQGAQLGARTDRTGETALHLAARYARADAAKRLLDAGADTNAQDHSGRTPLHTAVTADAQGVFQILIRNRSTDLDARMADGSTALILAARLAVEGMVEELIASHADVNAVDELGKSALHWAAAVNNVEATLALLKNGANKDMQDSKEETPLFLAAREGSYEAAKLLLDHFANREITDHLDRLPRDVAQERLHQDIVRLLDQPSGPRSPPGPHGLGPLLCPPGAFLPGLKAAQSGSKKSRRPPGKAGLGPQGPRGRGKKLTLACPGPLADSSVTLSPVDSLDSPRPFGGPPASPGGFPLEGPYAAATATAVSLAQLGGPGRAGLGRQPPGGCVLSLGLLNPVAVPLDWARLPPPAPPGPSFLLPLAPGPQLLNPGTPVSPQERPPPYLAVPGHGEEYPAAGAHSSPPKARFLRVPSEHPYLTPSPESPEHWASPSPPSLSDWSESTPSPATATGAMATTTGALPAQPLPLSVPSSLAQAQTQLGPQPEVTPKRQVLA
The nature of assay [10]: small-molecule microarray binders of probe aEGFR, primary screen, biochemical, biotinylated probe, 635/667 nm fluorescence (AID 1097).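 Note: probe is a biotinylated anti-EGFR antibody binding compounds printed on slides; score combines fluorescence near 667 nm and signal to noise of each spot.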 Conditions: higher = more signal.
Assay [11] deals with Plasmodium falciparum Sir2 (PF13_0152, Sir2A). The experiment in a line: pfSir2 binders on small-molecule microarrays, primary screen, biochemical, small-molecule microarray, 635 nm fluorescence (AID 1098).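 Note: score merges spot fluorescence intensity with its signal-to-noise ratio.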 To be noted: small-molecule microarray binding, fluorescence 635 nm; higher = more signal.
Assay [12] can be described thus: small-molecule microarray binders of probe aDKK1, primary screen, biochemical, biotinylated probe, 635/667 nm fluorescence (AID 1099).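 Note: score merges 667nm spot fluorescence with signal to noise across triplicate slides; reference of the scale not given here.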 To be noted: higher = more signal.
Assay [13] is described as follows: small-molecule microarray binders of probe aCHRDL2, primary screen, biochemical, biotinylated probe, 635/667 nm fluorescence (AID 1100). Conditions: higher = more signal.
The nature of assay [14]: splicing luciferase reporter signal modulators, primary screen, spliceosome inhibition project, cell-based, HEK293, splice +/- reporter (AID 1101).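 Note: HEK293 cells carrying a splicing-competent luciferase reporter gene; test concentration not given here.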 To be noted: luminescence, 24 h, higher = more signal, called active from +8 up or from −8 down. (In a reporter assay the amount or activity of a reporter protein is the signal.)
For assay [15], the target named is Fibroblast growth factor 10 (Homo sapiens) (UniProt O15520). Kind of assay: FGF10 binders on small-molecule microarrays, primary screen, biochemical, small-molecule microarray, 635 nm fluorescence (AID 1102). To be noted: FGF10 binding, fluorescence 635 nm, higher = more signal.
Sequence of Fibroblast growth factor 10 (Homo sapiens) (O15520 whole entry, looked up): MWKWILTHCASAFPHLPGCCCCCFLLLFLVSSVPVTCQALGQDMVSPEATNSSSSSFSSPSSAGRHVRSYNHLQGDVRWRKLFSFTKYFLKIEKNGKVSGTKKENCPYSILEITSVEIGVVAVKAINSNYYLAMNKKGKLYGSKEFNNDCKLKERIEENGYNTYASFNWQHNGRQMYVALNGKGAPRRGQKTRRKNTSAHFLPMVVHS
The test system of assay [16] is glycogen synthase kinase-3 (GSK3A per assay name; protocol says GSK3B). Kind of assay: GSK3 binders on small-molecule microarrays, primary screen, biochemical, small-molecule microarray, 635 nm fluorescence, GSK3A (AID 1103). Note: the record names both GSK3A and GSK3B. Conditions: small-molecule microarray binding, fluorescence 635 nm; higher = more signal.
Assay [17] addresses Epidermal growth factor receptor (Homo sapiens) (UniProt P00533). The experiment in a line: EGFR binders on small-molecule microarrays, primary screen, biochemical, small-molecule microarray, 635 nm fluorescence (AID 1104).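 Note: score merges 667 nm emission intensity with spot signal to noise over triplicate slides.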 Conditions: EGFR binding, higher = more signal.
Assay [18] concerns the target Follistatin-related protein 3 (Homo sapiens) (UniProt O95633). Kind of assay: FSTL3 binders on small-molecule microarrays, primary screen, biochemical, small-molecule microarray, 635 nm fluorescence (AID 1105).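 Note: score merges emission near 667 nm and signal to noise per printed spot across three slides.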 Conditions: FSTL3 binding, higher = more signal.
The target of assay [19] is Dickkopf-related protein 1 (Homo sapiens) (UniProt O94907). Kind of assay: DKK1 binders on small-molecule microarrays, primary screen, biochemical, small-molecule microarray, 635 nm fluorescence scan (AID 1106).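 Note: score merges emission near 667 nm with signal to noise over three replicate slides.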 Conditions: DKK1 binding, higher = more signal.
Sequence of Dickkopf-related protein 1 (Homo sapiens) (O94907 whole entry, looked up): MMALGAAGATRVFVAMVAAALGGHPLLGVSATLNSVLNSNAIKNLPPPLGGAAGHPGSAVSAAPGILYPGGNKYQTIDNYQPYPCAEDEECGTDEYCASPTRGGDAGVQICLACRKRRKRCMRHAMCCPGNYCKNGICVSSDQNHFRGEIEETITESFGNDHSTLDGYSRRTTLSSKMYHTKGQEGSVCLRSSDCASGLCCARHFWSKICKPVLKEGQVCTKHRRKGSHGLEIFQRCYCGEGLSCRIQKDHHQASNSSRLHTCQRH
Assay [20] deals with Inhibin beta A chain (activin A). The experiment in a line: INHBA (activin A) binders on microarrays, primary screen, biochemical, small-molecule microarray, 635 nm fluorescence scan (AID 1107).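 Note: mouse activin A protein probed at 4.33 µg/mL on printed slides; score merges bound-protein fluorescence near 667 nm with spot signal-to-noise.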 To be noted: small-molecule microarray binding, higher = more signal.

The structures appear in SMILES notation. Calls of active or inactive are those of the source.

Sequence of Torsin-1A-interacting protein 2 (Homo sapiens) (Q8NFQ8 whole entry, looked up): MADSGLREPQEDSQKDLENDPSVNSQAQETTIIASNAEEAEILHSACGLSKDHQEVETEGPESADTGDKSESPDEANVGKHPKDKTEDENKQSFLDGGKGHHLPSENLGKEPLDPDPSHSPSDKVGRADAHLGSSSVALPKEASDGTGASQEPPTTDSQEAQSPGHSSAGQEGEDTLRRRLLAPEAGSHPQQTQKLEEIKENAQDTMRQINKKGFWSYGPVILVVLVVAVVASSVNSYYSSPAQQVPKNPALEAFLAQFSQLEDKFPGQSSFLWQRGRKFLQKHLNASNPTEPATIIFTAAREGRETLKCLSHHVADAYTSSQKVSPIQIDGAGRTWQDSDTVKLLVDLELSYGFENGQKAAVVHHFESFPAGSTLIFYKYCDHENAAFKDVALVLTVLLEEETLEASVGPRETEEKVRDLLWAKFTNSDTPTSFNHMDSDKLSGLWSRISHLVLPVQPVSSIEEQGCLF
Sequence of Follistatin-related protein 3 (Homo sapiens) (O95633 whole entry, looked up): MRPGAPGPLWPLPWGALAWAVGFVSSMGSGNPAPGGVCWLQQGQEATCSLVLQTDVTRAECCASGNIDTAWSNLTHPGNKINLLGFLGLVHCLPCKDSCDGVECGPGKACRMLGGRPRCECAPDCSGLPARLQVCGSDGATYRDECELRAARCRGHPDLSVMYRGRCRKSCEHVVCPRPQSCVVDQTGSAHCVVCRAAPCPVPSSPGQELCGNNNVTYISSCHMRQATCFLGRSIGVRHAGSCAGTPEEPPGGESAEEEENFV
Sequence of Epidermal growth factor receptor (Homo sapiens) (P00533 whole entry, looked up): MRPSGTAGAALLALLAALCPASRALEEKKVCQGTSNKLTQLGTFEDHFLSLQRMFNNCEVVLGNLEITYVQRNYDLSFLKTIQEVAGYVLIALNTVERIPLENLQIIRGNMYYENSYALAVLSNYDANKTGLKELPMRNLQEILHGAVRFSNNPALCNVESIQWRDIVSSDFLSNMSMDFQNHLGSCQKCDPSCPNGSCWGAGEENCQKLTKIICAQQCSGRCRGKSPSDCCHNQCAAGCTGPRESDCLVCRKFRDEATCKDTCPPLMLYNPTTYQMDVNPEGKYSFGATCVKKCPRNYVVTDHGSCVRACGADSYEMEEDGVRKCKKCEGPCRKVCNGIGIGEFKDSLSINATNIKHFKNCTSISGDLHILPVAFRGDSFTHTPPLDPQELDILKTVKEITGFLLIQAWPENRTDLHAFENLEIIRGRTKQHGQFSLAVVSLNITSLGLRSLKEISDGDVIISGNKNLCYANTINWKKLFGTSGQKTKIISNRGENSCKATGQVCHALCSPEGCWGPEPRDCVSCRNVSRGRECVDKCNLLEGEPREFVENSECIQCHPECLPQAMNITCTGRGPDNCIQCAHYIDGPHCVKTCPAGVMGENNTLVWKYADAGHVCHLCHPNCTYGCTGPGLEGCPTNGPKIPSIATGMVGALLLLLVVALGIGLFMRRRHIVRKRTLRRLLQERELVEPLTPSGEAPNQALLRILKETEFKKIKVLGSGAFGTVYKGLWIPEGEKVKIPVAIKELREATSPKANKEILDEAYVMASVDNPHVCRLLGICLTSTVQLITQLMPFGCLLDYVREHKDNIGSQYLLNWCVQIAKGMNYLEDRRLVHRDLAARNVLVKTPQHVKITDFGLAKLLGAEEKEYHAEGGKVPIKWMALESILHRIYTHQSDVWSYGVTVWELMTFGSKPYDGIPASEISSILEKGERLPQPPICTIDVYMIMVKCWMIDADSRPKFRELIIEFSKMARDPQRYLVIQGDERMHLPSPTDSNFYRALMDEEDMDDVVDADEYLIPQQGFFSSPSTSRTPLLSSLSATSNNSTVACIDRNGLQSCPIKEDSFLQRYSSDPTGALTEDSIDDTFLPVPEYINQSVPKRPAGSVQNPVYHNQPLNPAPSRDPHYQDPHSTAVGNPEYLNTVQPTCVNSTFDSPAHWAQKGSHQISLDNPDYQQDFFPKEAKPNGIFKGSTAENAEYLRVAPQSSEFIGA

Turning to `C=CC[C@]12N=C(c3ccc(OCCCO)cc3)O[C@H]1c1ccccc1N(C)C2=O`, the composite z-score was determined as 1.57 in assay [1]; 2.78 in assay [5]; 0.28 in [7]; 0.798 in [8]; 0.725 in assay [9]; 0.0488 in assay [10]. The composite z-score was 1.24 in assay [11]; 0.765 in assay [12]; 0.864 in assay [13]; 0.597 in assay [15]; 1.3 in [16]; 0.177 in assay [17]. The composite z-score came out at 0.472 in [18], 0.334 in assay [19] and 1.3 in assay [20]. The z-score is -0.167 (inactive) in assay [2]; -4.1 (inactive) in assay [3]; 0.532 (inactive) in [4]; -0.479 (inactive) in [6]; -1.06 (inactive) in [14].

Turning to `COCCCNC(=O)[C@]1(CCC(=O)OC(C)(C)C)N=C(c2ccc(OCCCO)cc2)O[C@@H]1c1ccccc1`, the composite z-score is 1.22 in [1]; 3.65 in [5]; 0.629 in assay [7]; -0.275 in [8]; 0.226 in assay [9]; 0.475 in assay [10]. Besides, the composite z-score in [11] was 1.31; in [12], 1.33; in assay [13] it was 0.701; in assay [15], 0.417; in assay [16] it was 1.28; in assay [17], -0.301. Moreover, the composite z-score in [18] is -0.47; in [19] it was -0.261; in assay [20], -0.497. Further, the z-score in [2] was 0.12 (inactive); in assay [3], 1.06 (inactive); in [4], -0.302 (inactive); in assay [6], 0.447 (inactive); in [14], -0.307 (inactive).

Consider `CC(=O)n1cc(C(O)C2C=CC3C(=O)N(c4ccccc4)C(=O)C3N2Nc2ccccc2)c2ccccc21` (stereo not given), for which the composite z-score in assay [1] is 0.174; in [5], 2.73; in assay [7], 0.203; in [8], -0.272; in [9] it was 0.816; in assay [10] it was 0.672. Also, the composite z-score in [11] was 0.454; in assay [12], 1.81; in [13], 1.52; in assay [15], 0.833; in assay [16], -0.669; in [17], 0.444. The composite z-score in [18] was 1.19; in [19], 0.325; in assay [20], 1.93. Further, the z-score is 0.514 (inactive) in assay [2]; 0.965 (inactive) in [3]; 0.102 (inactive) in [4]; -1.18 (inactive) in [6]; -1.22 (inactive) in [14].

For `COCCCNC(=O)[C@@H]1c2ccccc2C(=O)N(Cc2ccccc2C(F)(F)F)[C@H]1c1ccc(CO)cc1`, the composite z-score was 0.12 in assay [1]; 0.73 in [5]; -0.0855 in assay [7]; -0.789 in assay [8]; -0.941 in assay [9]; -0.0146 in assay [10]. In addition, the composite z-score was 1.58 in assay [11]; 0.484 in assay [12]; 0.879 in [13]; -0.0537 in assay [15]; 0.575 in assay [16]; -0.222 in [17]. Moreover, the composite z-score was -0.582 in assay [18], -0.595 in assay [19] and 0.923 in [20]. The z-score in assay [2] was -0.409 (inactive); in [3] it was -0.514 (inactive); in assay [4] it was -0.368 (inactive); in [6], 0.598 (inactive); in assay [14], 0.354 (inactive).

Consider `CCOC(=O)C[C@H]1[C@H](OC(=O)c2ccccc2-c2ccccc2)[C@@H](NC(=O)c2ccc3ccccc3n2)c2cc(OCCCO)ccc2N1C(=O)c1ccc2ccccc2n1`, for which the composite z-score is 0.215 in assay [1]; 0.84 in assay [5]; -0.269 in [7]; 0.283 in [8]; 0.598 in assay [9]; -0.0512 in [10]. In addition, the composite z-score is 0.638 in assay [11]; -0.267 in assay [12]; -0.535 in [13]; 0.611 in assay [15]; 0.0214 in assay [16]; 0.378 in assay [17]. The composite z-score in assay [18] is 0.469; in assay [19] it was 0.452; in assay [20], -0.0055. Further, the z-score was -0.717 (inactive) in [2]; -0.653 (inactive) in assay [3]; -0.299 (inactive) in assay [4]; 0.597 (inactive) in assay [6]; -1.19 (inactive) in assay [14].

The values above are taken from PubChem BioAssay.
